The record followed here is PubChem BioAssay (NCI).

The panel holds about 83,000 compounds, 20% with a hit somewhere; the sample as a whole holds those more often.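 Values shown are percent growth following 48 h exposure of cells in 96-well plates to a single concentration of compound; below 10 was considered active.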 Unmarked numbers belong to inactive results. The source made the active and inactive calls.

Common to all, as to experiment: NCI-60 one-dose screen, 48 h (100 = growth as untreated, 0 = no growth, -100 = all killed)
For experiment [1], the system named is HCT-15 colon. The note with it: 10 µM unless noted.
In experiment [2] the test system is HT29 colon. Particulars: 10 µM unless noted.
In experiment [3] the test system is SNB-75 CNS. The note with it: 10 µM unless noted.
For experiment [4], the system named is SNB-19 CNS. The note with it: 10 µM unless noted.
In experiment [5] the test system is U251 CNS. The note with it: 10 µM unless noted.
For experiment [6], the system named is PC-3 prostate. The note with it: 10 µM unless noted.
Experiment [7] deals with SK-MEL-5 melanoma. Particulars: 10 µM unless noted.
Experiment [8] concerns UACC-62 melanoma. Particulars: 10 µM unless noted.
Experiment [9] has as its system SK-MEL-28 melanoma. The note with it: 10 µM unless noted.
Experiment [10] deals with SK-MEL-2 melanoma. Particulars: 10 µM unless noted.
Experiment [11] relates to EKVX NSCLC. Particulars: 10 µM unless noted.
Experiment [12] has as its system SN12C renal. Particulars: 10 µM unless noted.
Experiment [13] has as its system UO-31 renal. The note with it: 10 µM unless noted.
Experiment [14] deals with TK-10 renal. Particulars: 10 µM unless noted.
For experiment [15], the system named is ACHN renal. Particulars: 10 µM unless noted.
In experiment [16] the test system is CAKI-1 renal. The note with it: 10 µM.
Experiment [17] relates to A498 renal. Particulars: 10 µM unless noted.
In experiment [18] the test system is CCRF-CEM leukemia. The note with it: 10 µM unless noted.
The test system of experiment [19] is MOLT-4 leukemia. Particulars: 10 µM unless noted.
Experiment [20] relates to LOX IMVI melanoma. Particulars: 10 µM unless noted.

For `C#C[C@]1(O)CC[C@H]2[C@@H]3CC=C4c5sc(Nc6cccc(C)n6)nc5CC[C@]4(C)[C@H]3CC[C@@]21C`, the growth in [1] is 15.6%; in experiment [2], 37.7%; in [3], -23.9% (active); in experiment [4], 18.5%; in experiment [5], 6.3% (active); in experiment [6], -1.41% (active). The growth in [7] was 3.52% (active); in experiment [8], -20.9% (active); in experiment [9], -55% (active); in experiment [10] it was -9.35% (active); in [11] it was 8.96% (active); in experiment [12], 56.4%. Besides, the growth in experiment [13] is -15.4% (active); in experiment [14] it was 77.2%; in experiment [15] it was 33.1%; in experiment [16], 2.65% (active); in experiment [17] it was -29.2% (active); in [18] it was 2.04% (active). The growth in experiment [19] is -25.2% (active).
As for `CC(=O)c1sc(Nc2cccc(Nc3nc(C)c(C)s3)c2)nc1C`, the growth was 44.9% in experiment [1]; 70% in experiment [2]; 62.9% in experiment [3]; 90.9% in [4]; 65.7% in [5]; 51.3% in experiment [6]. Besides, the growth in [7] is 55.8%; in experiment [8] it was 48.8%; in [20] it was 48.1%; in experiment [11], 68.8%; in [12] it was 55%; in [13], 32.2%. Moreover, the growth was 53.6% in experiment [14]; 36.5% in experiment [15]; 28.1% in [16]; 27.7% in experiment [17]; 61.2% in experiment [18]; 38.3% in experiment [19].
In the case of `Clc1ccc(-c2csc(N/N=C/c3nc4ccccc4n3C3CC3)n2)cc1`, the growth in [1] was 90.5%; in [2], 99.8%; in experiment [3], 82.4%; in experiment [4] it was 98.3%; in experiment [5], 97.2%; in experiment [6] it was 98.4%. In addition, the growth in experiment [7] is 97.1%; in [8], 98.4%; in experiment [9], 101%; in [10] it was 106%; in experiment [11], 92.2%; in experiment [12], 104%. Also, the growth is 84.3% in experiment [13]; 85.6% in experiment [14]; 104% in experiment [15]; 89.7% in experiment [16]; 108% in experiment [17]; 93.7% in experiment [18]. Moreover, in [19], the growth was 98.2%.
Consider `CC(=O)NC(C)(C)C(=O)N1CCC[C@H]1C(=O)NC(C)(C)C(=O)N[C@@H](C)C(=O)NC(C)(C)C(=O)NC(C)(C)C(=O)N[C@@H](CCC(N)=O)C(=O)NC(C)(C)C(=O)N[C@H](C(=O)NC(C)(C)C(=O)NCC(=O)N[C@@H](CC(C)C)C(=O)NC(C)(C)C(=O)N1CCC[C@H]1C(=O)N[C@H](C(=O)NC(C)(C)C(=O)NC(C)(C)C(=O)N[C@@H](CCC(N)=O)C(=O)N[C@@H](CCC(N)=O)C(=O)N[C@H](CO)Cc1ccccc1)C(C)C)C(C)C`, for which the growth is 98.8% [4.25 µM] in experiment [1]; 27.4% [4.25 µM] in experiment [2]; 18.6% [4.25 µM] in experiment [3]; 19.1% [4.25 µM] in [4]; 21.8% [4.25 µM] in experiment [5]; 14.9% [4.25 µM] in experiment [6]. In addition, the growth was -45.7% [4.25 µM] (active) in experiment [7]; 35% [4.25 µM] in [8]; 18.6% [4.25 µM] in experiment [20]; 0.326% [4.25 µM] (active) in [10]; 65% [4.25 µM] in experiment [11]; 13.4% [4.25 µM] in [12]. For the same compound, the growth in [13] is 97.7% [4.25 µM]; in experiment [14], 59.2% [4.25 µM]; in [15], 96.3% [4.25 µM]; in experiment [17], 25% [4.25 µM]; in [18], 36.3% [4.25 µM]; in experiment [19] it was 35.6% [4.25 µM].
On to `c1ccc(-c2n(Cc3ccc4ccccc4c3)c3c4ccccc4c4ccccc4c3[n+]2Cc2ccc3ccccc3c2)cc1`, for which the growth is -76.7% (active) in experiment [1]; -67.2% (active) in experiment [2]; -54.3% (active) in experiment [3]; -88.5% (active) in experiment [4]; -78.7% (active) in [5]; -78.6% (active) in experiment [6]. Also, the growth was -98.5% (active) in experiment [7]; -87.6% (active) in experiment [8]; -86.2% (active) in experiment [20]; -68.3% (active) in experiment [10]; -90.2% (active) in experiment [11]; -83.7% (active) in [12]. In addition, the growth in [13] was -88% (active); in experiment [14], -76.6% (active); in experiment [15], -93.3% (active); in [16], -92.5% (active); in experiment [18], -18.9% (active); in experiment [19], -56% (active).
In the case of `N#Cc1c(NC(=O)c2ccccc2C(F)(F)F)sc2c1CCC(=O)C2`, the growth is -32.3% (active) in experiment [1]; 8.88% (active) in experiment [2]; 20.1% in experiment [3]; 15.5% in [4]; 16.3% in experiment [5]; 13% in experiment [6]. Moreover, the growth in experiment [7] was -75.5% (active); in experiment [8], -26.9% (active); in [20], 6.27% (active); in [10], 12.2%; in experiment [11], 12.4%; in experiment [12] it was 14.5%. Also, the growth was -25.2% (active) in [13]; 35.1% in experiment [14]; -32.8% (active) in [15]; -11.1% (active) in experiment [16]; 13% in [18]; 11.2% in experiment [19].
In the case of `CCn1c2ccc(/C=N/NS(=O)(=O)CCN(C)C)cc2c2cc(/C=N/NS(=O)(=O)CCN(C)C)ccc21`, the growth in experiment [1] is 108%; in experiment [2], 103%; in experiment [3], 107%; in experiment [4] it was 100%; in [5], 99.8%; in [6], 100%. The growth is -96.7% (active) in [7]; 98.6% in experiment [8]; 106% in experiment [9]; 105% in experiment [10]; 110% in [11]; 99.3% in experiment [12]. In addition, the growth in experiment [13] was 88%; in [14], 88.1%; in experiment [15], 97%; in experiment [16] it was 82.1%; in experiment [17] it was 69.8%; in experiment [18], 103%. Moreover, the growth in experiment [19] was 103%.
